Source: PubChem BioAssay AID434962 (The Scripps Research Institute Molecular Screening Center, 2010)
About 1,300 (0.41%) of roughly 320,000 compounds were called active. Only a selection was taken, and actives are over-represented in it overall. A number with no mark means an inactive call.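 How the source made its calls: active means percent inhibition above the average of all tested compounds plus 3 SD, set per screening campaign (cut at about 16% in these data); inactive means the rest.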

target: Insulin-degrading enzyme (Homo sapiens) (UniProt P14735); experiment: cellular IDE Abeta-cleavage inhibition – fluorescence polarization, HEK cells, FAbetaB substrate, primary screen (AID 434962); settings: at 5.59 µM, stronger effect = higher value;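 further: IDE supplied by intact live HEK cells; FP after avidin binding of uncleaved biotin substrate so inhibition keeps polarization high; 0% = DMSO wells and 100% = 60 µM reference IDE inhibitor Ii1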
Sequence (P14735 whole entry, looked up): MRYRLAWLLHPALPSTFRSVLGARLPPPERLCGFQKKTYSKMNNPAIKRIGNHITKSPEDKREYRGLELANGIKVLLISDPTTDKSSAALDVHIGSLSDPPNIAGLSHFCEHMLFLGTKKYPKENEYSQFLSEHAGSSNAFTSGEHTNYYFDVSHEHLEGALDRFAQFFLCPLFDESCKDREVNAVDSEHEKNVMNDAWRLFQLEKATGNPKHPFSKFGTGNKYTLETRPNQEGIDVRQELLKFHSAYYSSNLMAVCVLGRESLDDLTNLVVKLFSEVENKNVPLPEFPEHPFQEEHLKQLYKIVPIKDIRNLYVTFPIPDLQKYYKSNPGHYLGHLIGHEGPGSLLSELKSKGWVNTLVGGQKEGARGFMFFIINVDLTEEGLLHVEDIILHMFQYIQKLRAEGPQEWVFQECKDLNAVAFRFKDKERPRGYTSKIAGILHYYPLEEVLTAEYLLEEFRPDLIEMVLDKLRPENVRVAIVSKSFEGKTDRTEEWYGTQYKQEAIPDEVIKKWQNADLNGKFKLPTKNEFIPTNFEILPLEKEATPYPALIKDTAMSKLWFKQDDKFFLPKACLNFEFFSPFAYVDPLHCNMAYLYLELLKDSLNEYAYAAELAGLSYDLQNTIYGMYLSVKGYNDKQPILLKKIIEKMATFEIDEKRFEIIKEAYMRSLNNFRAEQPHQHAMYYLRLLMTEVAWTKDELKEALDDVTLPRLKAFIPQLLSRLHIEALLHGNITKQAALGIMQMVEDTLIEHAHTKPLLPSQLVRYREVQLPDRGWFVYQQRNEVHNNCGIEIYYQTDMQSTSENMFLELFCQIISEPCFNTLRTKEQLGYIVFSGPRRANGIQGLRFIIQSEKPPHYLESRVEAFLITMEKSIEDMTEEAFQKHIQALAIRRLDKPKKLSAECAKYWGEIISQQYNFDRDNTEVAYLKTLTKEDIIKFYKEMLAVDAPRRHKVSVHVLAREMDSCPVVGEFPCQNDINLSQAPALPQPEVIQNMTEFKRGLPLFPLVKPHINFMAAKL

Structure (SMILES) | inhibition
CCOC(=O)c1nn(-c2cccc(C)c2)cc1C(=O)c1ccccc1 | -1.22%
CCN(CC(=O)Nc1c(F)cccc1F)C(=O)C1CCC1 | -0.82%
Cc1ccc(CC(=O)Nc2ccc(S(=O)(=O)N3CCOCC3)cc2)cc1C | 3.81%
Cc1c(C)c2ccc(OCC(=O)N3CCC(C(=O)O)CC3)c(C)c2oc1=O | 9.3%
CC(=O)N1CCSc2ccc(S(=O)(=O)N3CCC(C)CC3)cc21 | 2.25%
Cc1ccc(NC(=O)C2CCN(S(=O)(=O)c3ccc4c(c3)NC(=O)CO4)CC2)cc1C | -0.04%
Clc1ccccc1-c1cc(COc2ccc3ccccc3c2)no1 | 3.18%
CCOc1ccc(NC(=O)CN(C)CC(=O)Nc2cccc(Cl)c2C)cc1OCC | 1.24%
CCCNC(=O)N1CCN(C(=O)NCCC)CC1 | 4.47%
CC1CCCC(NC(=O)COC(=O)[C@@H]2CC(O)CN2S(=O)(=O)c2ccc3c(c2)OCCO3)C1C (stereo not given in full) | 2.16%
COc1ccc(CCNC(=O)CC2SC(=Nc3cc(C)cc(C)c3)NC2=O)cc1OC (stereo not given) | 2.28%
O=C(C1=C[C@H](c2coc3ccccc3c2=O)C[C@H](OCc2ccc(CO)cc2)O1)N1CCOCC1 | 4.19%
CCn1c(C)c(C)c2cc(C(=O)N3CCN(c4cccc(C)c4C)CC3)ccc21 | -0.11%
Oc1ccc(-c2onc3ccc(Cl)cc23)cc1 | 43.5% (active)
CC1=CC2=NC(=O)/C(=C/c3coc4ccccc4c3=O)C(=N)N2O1 | 62.1% (active)
Cc1c(CN2CC[C@@H](N3CCN(c4ccccn4)CC3)[C@H](O)C2)[nH]c2ccc(F)cc12 | -1.68%
CC(C)(C)C(=O)Nc1c(Br)c(C2CC2)nn1-c1ccccc1 | 0.92%
Cc1cccn2c(=O)c(/C=C(\C#N)C(N)=O)c(N3CCCCCC3)nc12 | 15.9%
CCc1nn(CCCC(=O)Nc2ccc(C)c(C)c2)c(=O)c2cc3occc3n12 | 1.46%
CCCCn1c(SCc2ncc(-c3ccccc3)o2)nc2cc(S(N)(=O)=O)ccc21 | 2.94%
O=C(NCCC1CCCCN1S(=O)(=O)c1ccccc1)C(=O)NCC1CCCO1 (stereo not given) | 3.94%
CC(C)OCCCNC(=S)N1CCC(C(=O)c2ccc3c(c2)OCCO3)CC1 | 7.22%

Structure (SMILES) | inhibition
CCOC(=O)CNc1nc(Cl)nc(Nc2ccc(OC)cc2OC)n1 | -1.6%
CC1=CC(C)(C)Nc2ccc(OC(=O)C(Cc3ccccc3)N3C(=O)C4CCCCC4C3=O)cc21 (stereo not given) | -5.52%
Nc1c(C(=O)c2cccs2)sc2nsc(SCCN3CCCCC3)c12 | 23% (active)
CCOC(=O)c1cc(NC(=O)c2ccc(Cl)cc2)c(=O)oc1-c1ccccc1 | 1.63%
COC(=O)Nc1ccc(S(=O)(=O)Nc2cc(OC)nc(OC)n2)cc1 | 0.87%
CN(C)c1ccc(C=C2C(=O)OC3(CCCC3)OC2=O)cc1 | 0.68%
CCCC(=O)Nc1c(O)c2ccccc2[nH]c1=O | 20.6% (active)
CC1C=CCC2C(=O)N(c3cccc(C(=O)N4CCCCCC4)c3)C(=O)C12 (stereo not given) | -1.29%
C[n+]1ccc(/C=C/c2c[nH]c3ccccc23)cc1 | 23.9% (active)
O=C(Oc1c(-c2ccco2)oc2ccccc2c1=O)c1cccnc1 | 68.4% (active)
CCN(CC)C(=O)C(=O)Nc1cccc(Br)c1 | 1.91%
CNC(=O)/C(C#N)=C/c1c(F)cccc1Cl | -1.39%
Cc1cccc2sc(N(CCCN(C)C)C(=O)CCS(=O)(=O)c3ccccc3)nc12 | 1.58%
C=CCSc1nc2c(c(=O)[nH]c(=O)n2C)n1Cc1ccccc1 | -11.6%
CCOc1ccccc1Nc1ccc2nonc2c1[N+](=O)[O-] | -3.97%
N#C/C(=C\c1ccc(O)c(O)c1)C(=O)NCc1ccccc1 | 30.2% (active)
CCOc1ccc(C2=CC(c3ccccc3)n3ncnc3N2)cc1 (stereo not given) | 7.53%
CC(=O)Nc1ccc(/C=C/C(=O)c2ccccc2)cc1 | 1.53%
O=C(O)c1ccccc1CSc1nc2ccccc2s1 | -2.6%
Cc1c(C(=O)Nc2cccc(S(=O)(=O)N3CCOCC3)c2)oc2ccccc12 | -1.96%
C=CCn1c(SCCOc2ccc(OC)cc2)nnc1C(NC(=O)c1ccc(OC)cc1)C(C)C (stereo not given) | 0.39%
C=CCN1C(=O)C2(OCCCO2)c2cccc(Cl)c21 | 1.02%

Structure (SMILES) | inhibition
CCN(CC(=O)NCc1ccc(F)cc1)S(=O)(=O)c1ccc(Cl)s1 | 7.4%
CCOc1ccc(N(CC(=O)NCCOc2ccccc2OC)S(=O)(=O)c2ccccc2)cc1 | 4.02%
Cc1cc(Cl)ccc1OCCCC(=O)Nc1cccc(-n2cnnn2)c1 | 6.2%
O=C(Nc1ccccc1)N1CCN(C2c3ccccc3-c3ccccc32)CC1 | 0.11%
COc1ccccc1-c1n[nH]c2c1[C@H](C)CC[C@H]2C(C)C | 0.94%
O=C(Nc1ccc(Cl)c(Cl)c1)N1CC=C(c2ccccc2)CC1 | 19.1% (active)
CCN1/C(=C\c2ccc3ccccc3[n+]2CC)Sc2cc(C)ccc21 | 73.9% (active)
CN(C)/C=C1/Nc2ccccc2C1=O | 1.5%
C=CCOc1cccc(C2C(C(=O)c3ccc(C)o3)=C(O)C(=O)N2CCCn2ccnc2)c1 (stereo not given) | 1.55%
O=C(C1=C[C@H](c2ccc(C(F)(F)F)cc2)C[C@H](OCc2ccc(CO)cc2)O1)N1CCN(Cc2ccccc2)CC1 | -1%
FC(F)(F)Oc1ccc(-c2cn3cccnc3n2)cc1 | 6.48%
Cc1[nH]c2ccccc2c1/C=C(/C#N)C(=O)NC(C)C | -1.7%
CCOC(=O)CC1C(=O)NCCN1c1nc2c(C)cccn2c(=O)c1/C=C1\SC(=S)N(C(C)CC)C1=O (stereo not given) | 114% (active)
Cc1cccc(N2CCN(C(=O)c3cccc(N4C(=O)C5C6C=CC(C6)C5C4=O)c3)CC2)c1C (stereo not given) | 44.4% (active)
Cc1cc(=O)oc2c1ccc1ccccc12 | 7.29%
O=C(/C=C/c1ccc(N2CCOCC2)cc1)c1ccccc1 | 20.5% (active)
CC(C)(C)OC(=O)N[C@H](C(=O)OC(C)(C)C)c1ccc(Br)cc1 | 2.45%
Cc1cc2[nH]ncc2cc1NC(=S)NC(=O)c1ccccc1 | -2.99%
CC1(C)Cc2cccc(OCC(N)=O)c2O1 | -2.75%
CC(=O)N(C1=C(Cl)C(=O)c2ccccc2C1=O)c1ccc(C(=O)O)cc1 | 98.9% (active)
CCOc1ccc(NC(=O)c2ccc(NC(=O)C3CCCO3)cc2)cc1 (stereo not given) | 3.26%
